The values below come from PubChem BioAssay.

Records with an inconclusive call do not appear. Calls of active or inactive are those of the source. Unless noted, the limit is not given here; nearly all actives have AC50 up to about 26 µM.

The nature of experiment [1]: growth inhibition of DIPG glioma cells, dose response, cell-based, SU-DIPG-XIII, MIPE5.0, CellTiter-Glo, qHTS (AID 1347064; cut-off not given, nearly all actives have AC50 up to about 23 µM;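 as to AC50: cells exposed to compound for 48 hours before the viability read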). Particulars: SU-DIPG-XIII viability, CellTiter-Glo ATP luminescence. In general terms: ATP-based viability assays read luminescence as a measure of living cells.
Experiment [2] is described as follows: viability loss in pontine glioma line – cell-based, SU-DIPG-XXV, MIPE5.0, CellTiter-Glo, qHTS, dose response (AID 1347065).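 Also: cells exposed to compound for 48 hours before ATP readout.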 To be noted: CellTiter-Glo ATP luminescence.
A short description of experiment [3]: JHH-DIPG-1 glioma cell viability, MIPE5.0 library, CellTiter-Glo luminescence, qHTS (AID 1347067).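 Also: cells exposed to compound for 48 hours before readout.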 Particulars: JHH-DIPG-1 glioma viability, CellTiter-Glo ATP luminescence.
Experiment [4] is described as follows: modifiers of HSF1 nuclear foci, imaging, Selleck Cancer Library (AID 1347162; in the data active = plate-normalised HSF1 focus index below about 0.46). To be noted: human cells, at 10 µM; SSMD: measured here: HSF1 foci SSMD mean; cell count: measured here: cell number; plate-normalised HSF1 focus index: stronger effect = lower value.
Experiment [5] is described as follows: SU-DIPG-XXV glioma cell viability, MIPE5.0 library, qHTS (AID 1347068; cut-off not given, nearly all actives have IC50 up to about 30 µM).
The nature of experiment [6]: sensitizers of A549 cells to miR-34 induction, primary screen, imaging, A549 dox-inducible miR-34, nuclei and caspase counts (AID 1347080;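 active = compounds whose cell count with miR-34 switched on is under 0.7 times the count with it off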). Particulars: A549 miR-34 inducible, Hoechst nuclei count, 48 h.
Experiment [7] can be described thus: survival rescue of mitochondrial mutant cells in low glucose, primary screen, MELAS cybrids, Rieske KO mouse fibroblasts, CellTiter-Glo (AID 1508586;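 active = mean z-score across replicates of 1.96 or higher in either the MELAS or the Rieske mutant cell line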;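 also: z relative to plate mean and SD of compound and empty wells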).
Experiment [8] is described as follows: SU-DIPG-VI glioma cell viability, MIPE4.0 library, CellTiter-Glo luminescence, qHTS (AID 1347066; cut-off not given, nearly all actives have AC50 up to about 30 µM;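 also: cells exposed to compound for 48 hours before readout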). Particulars: CellTiter-Glo ATP luminescence.
The mark [9] stands for this setting: stronger effect = lower value, cell number ratio, induced over uninduced.
Setting [10] is: measured here: relative caspase fold change +Dox/-Dox.
[11] abbreviates: measured here: total cells with miR-34 induction, stronger effect = lower value.
Where [12] appears, read: measured here: total cells without miR-34 induction.
Setting [13] is: MELAS cybrid survival, CellTiter-Glo 48 h, stronger effect = higher value.
The mark [14] stands for this setting: Rieske KO mouse fibroblast survival, CellTiter-Glo 72 h.

Take `O=C(/C=C/C#Cc1cccc(NS(=O)(=O)c2ccccc2)c1)NO`: the AC50 in experiment [1] was 1.29 µM (active). The half-maximal activity concentration (AC50) in experiment [2] was 1.82 µM (active). Further, the AC50 in experiment [3] is 1.82 µM (active). Besides, in experiment [4], the SSMD was -2.13, the cell count is 6610 and the plate-normalised HSF1 focus index was 0.874 (inactive).

Take `Cc1nc2ccc(C(=O)N3CCC4(CC3)CC(=O)c3c(cnn3C(C)C)C4)cc2[nH]1`: the molecule was called inactive in experiment [1] and in experiment [3].

On to `CCOCc1nc2c(N)nc3ccccc3c2n1CC(C)(C)O`, for which the molecule was classed as inactive in experiment [1], in experiment [2] and in experiment [5].

On to `CC1(N)CCN(c2cnc(-c3cccc(Cl)c3Cl)c(N)n2)CC1`, for which the molecule was classed as inactive in experiment [1], in experiment [3] and in experiment [5].

Take `c1cn2cc(-c3ccc4cn[nH]c4c3)nc(Nc3ccc(N4CCOCC4)cc3)c2n1`: the AC50 in experiment [1] is 11.8 µM (active); in experiment [2], 6.61 µM (active); in experiment [3] it was 14.8 µM (active). Further, in experiment [5], the molecule was called inactive. The values for the fold change in experiment [6] (setting [9]) and in experiment [6] (setting [10]) were 0.776 (inactive) and 0.455, respectively. Moreover, the cell count in experiment [6] (setting [11]) is 4570; in experiment [6] (setting [12]), 5880. Besides, the results for the z-score in experiment [7] (setting [13]) and in experiment [7] (setting [14]) were 1.34 (inactive) and 0.233, respectively.

Consider `COc1cccc(-c2ccc(NC(=O)C3=C(C(=O)O)CCC3)c(F)c2)c1`, for which the result in experiment [1], in experiment [2] and in experiment [5] was inactive.

With `Oc1ccc(C2CCN(c3ccnc4ccccc34)CC2)cc1O`, the concentration at half-maximal activity (AC50) is 16.6 µM (active) in experiment [1] and 20.9 µM (active) in experiment [3].

Take `Cc1ccc(NS(=O)(=O)c2ccc3c(c2)C2C=CCC2C(c2ccc(C(=O)O)cc2)N3)cc1C` (stereo not drawn): the molecule was classed as inactive in experiment [1], in experiment [3] and in experiment [5].

In the case of `Cc1cc(C)cc(Oc2ccc(CNC(=O)[C@H](C)N)cc2C)c1`, the results for the AC50 in experiment [1] and in experiment [2] were 26.3 µM (active) and 18.6 µM (active), respectively. Also, the outcome in experiment [5] was inactive.

As for `C[C@H]1CNCCCN1S(=O)(=O)c1cccc2cncc(F)c12`, the outcome in experiment [1], in experiment [3] and in experiment [5] was inactive.

As for `Nc1ccn([C@@H]2C(F)=C(CO)[C@@H](O)[C@H]2O)c(=O)n1`, the outcome in experiment [1], in experiment [3] and in experiment [5] was inactive.

With `Cn1cc(-c2cnc3ccc4ccc(CS(=O)(=O)NCc5ccccn5)cc4c(=O)c3c2)cn1`, the call in experiment [1], in experiment [2] and in experiment [5] was inactive.

Consider `O=C(Nc1ccc(F)c(C(F)(F)F)c1)Nc1nnc(-c2ccncc2)s1`, for which the call in experiment [1], in experiment [8], in experiment [3] and in experiment [5] was inactive.

Regarding `COc1cc(N2CCN(C)CC2)ccc1Nc1nccc(-c2cn(C)c3cnccc23)n1`, the figures for the half-maximal activity concentration (AC50) in experiment [1], in experiment [2] and in experiment [3] were 10.5 µM (active), 13.2 µM (active) and 18.6 µM (active), respectively. The molecule was called inactive in experiment [5]. Besides, the values for the fold change in experiment [6] (setting [9]) and in experiment [6] (setting [10]) were 0.785 (inactive) and 1.02, respectively. The cell count in experiment [6] (setting [11]) worked out at 4990; in experiment [6] (setting [12]), 6360. Moreover, the z-score in experiment [7] (setting [13]) is 1.95 (inactive); in experiment [7] (setting [14]), -5.23.

In general, AC50 refers to the midpoint of the concentration-response curve, whichever way the signal moves.
